From PubChem
VACV mCherry inh – vaccinia inhibition (mCherry reporter) | Vaccinia virus mCherry reporter infection, fluorescence | Potency, µM (top dose mostly 36.5 µM), actives largely listed as inhibitors | hit rate 0.63% among 310,000 | AID 720579; calls by dose curve; tested in A549 cells; further: nearly all actives have a fitted effect of over 35% in size
HCV inhibitor – inhibitors of hepatitis C virus infection; Huh7.5.1 HCVcc-Cre infection, luciferase reporter, 44 h; Potency, µM (top dose mostly 41.8 µM), actives largely listed as inhibitors; hit rate 3.4% among 340,000; AID 651820
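Infectious HCV cell culture screen: compound-treated cells (1,000/well, pre-plated 4 h) are infected with HCVcc-Cre at roughly 0.5 moi and grown 44 h. Infection is quantified by luciferase signal after 15 min substrate incubation at room temperature.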
VACV Venus inh – vaccinia inhibition (Venus reporter); Vaccinia virus Venus reporter expression, fluorescence; Potency, µM (top dose mostly 36.5 µM), most hits filed as inhibitors; hit rate 0.46% among 330,000; calls by dose curve; tested in A549 cells; further: nearly all actives have a fitted effect of over 30% in size
FMDV inh – blocks foot and mouth disease virus | FMDV antiviral cell-based qHTS | Potency, µM (doses to about 57.9 µM), usual class: inhibitors | hit rate 1.2% among 410,000; calls by dose curve; tested in HEK293T cells; further: read-out not given here; nearly all actives have a fitted effect of over 45% in size
Giardia FBPA inh – blocks Giardia fructose-bisphosphate aldolase activity; A8B2U2; purified Giardia FBPA; Potency, µM (top dose mostly 59.6 µM), most hits filed as inhibitors; hit rate 0.71% among 290,000; AID 2451; further: nearly all actives have a fitted effect of over 55% in size
Target sequence (A8B2U2 whole entry, looked up): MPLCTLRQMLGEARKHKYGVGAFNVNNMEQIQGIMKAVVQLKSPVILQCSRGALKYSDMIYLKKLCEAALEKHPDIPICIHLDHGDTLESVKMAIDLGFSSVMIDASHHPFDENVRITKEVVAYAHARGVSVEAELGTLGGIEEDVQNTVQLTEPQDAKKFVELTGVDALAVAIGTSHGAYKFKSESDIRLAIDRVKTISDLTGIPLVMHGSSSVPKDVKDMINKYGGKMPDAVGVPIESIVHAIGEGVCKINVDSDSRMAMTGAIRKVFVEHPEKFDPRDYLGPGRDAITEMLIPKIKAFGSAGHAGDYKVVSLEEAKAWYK
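40 nM FBPA preincubated 10 min at RT with compound (up to 57.5 uM final), then substrate plus GAPDH/TPI/NAD/arsenate coupling and diaphorase/resazurin added. Fluorescence read after 20 min at RT, 525/598 nm.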
HCMV inh – blocks human cytomegalovirus replication; HFF cells, HCMV-luciferase reporter, 72 h; active compounds read low; activity change, negative = inhibition, % at 57.5 µM; hit rate 4.5% among 410,000; in the data active means activity change below about -60%; inconclusive means no clear call, values can overlap the other calls; inactive means above about -39%
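Compounds were evaluated in HFFs infected with an HCMV luciferase reporter virus (MOI 1 PFU/cell). Luciferase in lysates collected 72 h post infection served as the replication measure.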
Each line names hits and unclear results; the compound was inactive in the other large screens. Hits are enriched below; roughly 7.5% of the tested compounds scored in any of these assays. Unless noted, the call rests on the fitted dose curve; in most records, active means well fitted curve in the direction sought with a large enough effect; inconclusive means small, poorly fitted or top-dose-only effect, or another doubt; inactive means no such curve, though single readings can be large; an effect the other way counts as inactive or inconclusive.

Cc1ccc(NC(=O)C2CCN(c3nc(-c4ccc(C(C)C)cc4)no3)CC2)c(Cl)c1	FMDV inh inconclusive, HCMV inh -69 (no result: HCV inhibitor, Giardia FBPA inh)
O=C(Nc1ccc(F)c(Cl)c1)c1ccc2c(=O)n3c(nc2c1)CCCCC3	HCV inhibitor 10µM, HCMV inh -91 (no result: VACV mCherry inh, VACV Venus inh)
Cc1cc(Br)ccc1SCC(=O)OC/C(O)=C(\C#N)c1nc2ccccc2[nH]1	HCMV inh -83.8 (no result: VACV mCherry inh, VACV Venus inh)
CC(C)C[C@@H](CN1CCCC1CN1C(=S)NC[C@@H]1Cc1ccc(O)cc1)N1C[C@H](Cc2ccc(O)cc2)N(CC2CCCCCC2)C1=S (some centres undefined)	VACV mCherry inh 6.3µM, HCV inhibitor inconclusive, VACV Venus inh 11µM, FMDV inh inconclusive, HCMV inh -90 (no result: Giardia FBPA inh)
O=C(CSc1nc2ccccc2c(=O)n1-c1ccc(F)cc1)Nc1ccc2c(c1)CCC2	HCV inhibitor inconclusive, HCMV inh -68.2
O=C(CSc1nc2ccccc2c(=O)n1-c1ccccc1F)Nc1ccc2c(c1)CCC2	HCV inhibitor inconclusive, HCMV inh -67.4
CSc1nc2c(c(=O)[nH]c(=O)n2C)n1Cc1ccccc1Cl	FMDV inh inconclusive (no result: VACV mCherry inh, VACV Venus inh)
CC(C)Cc1ccc(C(C)C(=O)Nc2ccc(O)cc2)cc1 (centres undefined)	HCMV inh -66 (no result: VACV mCherry inh, VACV Venus inh)
Cc1coc2c1c(C)cc1oc(=O)cc(C)c12	none (no result: HCV inhibitor, Giardia FBPA inh)
COc1cc(S(=O)(=O)N2CCCCC2)ccc1NC(C)=O	none (no result: VACV mCherry inh, VACV Venus inh)
O=[N+]([O-])c1ccc(CSc2nnc(Cc3ccccc3)n2-c2ccc(F)cc2)cc1	HCMV inh inconclusive
CC(C)N(C(=O)[C@H]1C[C@H](CC(=O)NCc2cccc(C(F)(F)F)c2)C(=O)N2CCc3c([nH]c4ccc(Cl)cc34)[C@]12C)C(C)C	VACV mCherry inh inconclusive, VACV Venus inh 11µM, FMDV inh inconclusive, HCMV inh inconclusive (no result: Giardia FBPA inh)
Cc1ccc(OCc2cc(C(=O)N(C)CCc3ccccn3)no2)cn1	HCMV inh -63 (no result: VACV mCherry inh, VACV Venus inh, Giardia FBPA inh)
CC(=O)c1c(C)[nH]c(C(=O)COC(=O)c2ccc3c(=O)n4c(nc3c2)CCC4)c1C	FMDV inh 4.5µM
Cc1ccccc1-c1nc(CN2CCC(C(=O)NCCCN3CCCC3)CC2)c(C)o1	HCV inhibitor 14µM, Giardia FBPA inh inconclusive (no result: VACV mCherry inh, VACV Venus inh)
COc1ccc(OC)c(C2C=C(C34CC5CC(CC(C5)C3)C4)NC(=S)N2)c1 (centres undefined)	HCV inhibitor 2.5µM, HCMV inh inconclusive
COCc1c(C(=O)N2CCN(C(C)C)CC2)cnn1-c1nccc(-c2cc(C)sc2C)n1	none (no result: HCV inhibitor, Giardia FBPA inh, HCMV inh)
CCN(Cc1ccccc1)C(=O)Cn1c(=O)n(-c2ccc(Cl)cc2)c(=O)c2c(C)c(C)sc21	none (no result: HCV inhibitor, Giardia FBPA inh)
CCC(C)NC(=S)N(Cc1cc2cc(C)ccc2n2nnnc12)CC(C)(C)NC(C)C (centres undefined)	none (no result: VACV mCherry inh, VACV Venus inh)
COC(=O)[C@@]12C[C@@H](CC(=O)N3CCOCC3)C(=O)N(Cc3ccco3)C1=CCC(C)(C)C2	none (no result: HCV inhibitor, Giardia FBPA inh)
COC(=O)CN(c1ccc(OCc2ccccc2)cc1)S(C)(=O)=O	HCV inhibitor inconclusive
COC(=O)c1cc2sccc2n1Cc1nc(-c2ccc(Cl)cc2)oc1C	none
O=c1cc(O)nc(-c2ccc(Cl)cc2)s1	none
CCn1cc2c(n1)-c1c(oc(C(=O)Nc3cccc(C(F)(F)F)c3)c1C)CC2	none (no result: HCV inhibitor, Giardia FBPA inh)
COc1cc(/C=N/NC(=O)CC23CC4CC(CC(C4)C2)C3)cc(Br)c1OCC(=O)N(C)C	HCV inhibitor inconclusive, VACV Venus inh inconclusive
COc1ccc(/C=C/C(=O)OCC(=O)Nc2ccc3c(c2)OCO3)cc1	none (no result: VACV mCherry inh, VACV Venus inh, Giardia FBPA inh)
CCC(=O)N1CCN(c2nc(C)nc3sc(C)c(C)c23)CC1	HCV inhibitor inconclusive, HCMV inh -68.2 (no result: FMDV inh)
COCCNC(=O)/C(C#N)=C/c1cc(C)n(C2CCCCC2)c1C	none
O=C(N=Nc1c(O)[nH]c2ccc(Br)cc12)c1cc(-c2cccs2)nc2ccccc12	VACV mCherry inh inconclusive, HCV inhibitor inconclusive, FMDV inh inconclusive, HCMV inh -61
COc1cnc(SC)nc1Nc1ccc(C#N)cc1	HCV inhibitor 22µM
CCC1(C2CCN(C(=O)c3ccc4ccccc4c3)CC2)NC(=O)N(CCc2scnc2C)C1=O (centres undefined)	none (no result: HCV inhibitor, Giardia FBPA inh, HCMV inh)
Cc1nc(N2CCN(C)CC2)c2sc(=S)n(-c3ccccc3)c2n1	none
